# Measured values from PubChem BioAssay (NCATS).
# Unmarked numbers belong to inactive results. Results filed as inconclusive are left out. A call without a number means that no potency is given here. Activity calls are given as the source filed them. Unless noted, calls come from the whole dose curve; as a rule, active = well fitted curve in the direction sought with a large enough effect; inconclusive = small, poorly fitted or top-dose-only effect, or another doubt; inactive = no such curve, though single readings can be large; an effect the other way counts as inactive or inconclusive.
# Columns and labels:
# [1] = NS1 protein of Zika virus - qHTS assay to identify small molecule inhibitors in human HEK 293 cells (AID 1347053); note: nearly all actives have a fitted effect of over 55% in size
# Method in brief: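 TR-FRET signal from two anti-ZIKV NS1 antibodies quantified NS1 in HEK 293 cells 24 h after MR766 infection at MOI = 0.5; compounds were added 1 h before virus. Uninfected cells and infected cells defined the NS1 normalization range.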
# [2] = target: T1, Tyrosine-protein phosphatase non-receptor type substrate 1 (Homo sapiens) + Leukocyte surface antigen CD47 (Homo sapiens) (UniProt P78324+Q08722); test: CD47-SIRPalpha protein protein interaction - LANCE assay qHTS validation (AID 1347057; active = well fitted curve in the direction sought with a large enough effect in the signal ratio, with a control signal flat, not every such curve was filed as active; the % refers to the signal ratio)
# Method in brief: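 Inhibition of soluble CD47/SIRPalpha ectodomain association by titrated compounds, measured as 665/615 nm time-resolved FRET ratio after sequential 30 min room-temperature incubations.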
# [3] = target: T1, Tyrosine-protein phosphatase non-receptor type substrate 1 (Homo sapiens) + Leukocyte surface antigen CD47 (Homo sapiens); test: CD47-SIRPalpha protein protein interaction - HTRF assay qHTS validation (AID 1347058; active = well fitted curve in the direction sought with a large enough effect in the signal ratio, not every such curve was filed as active; the % refers to the signal ratio)
# Method in brief: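 Soluble extracellular domains (6His-CD47, Avi-tag-biotinylated SIRPalpha) in PBS pH 7.4 with 0.05% IGEPAL CA-630. Compounds were preincubated 30 min at RT with CD47 and anti-His-Eu, then SIRPalpha and SAV-XL665 were added. TR-FRET 665/615 ratio.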
# [4] = target: T1, Tyrosine-protein phosphatase non-receptor type substrate 1 (Homo sapiens) + Leukocyte surface antigen CD47 (Homo sapiens); test: CD47-SIRPalpha protein protein interaction - Alpha assay qHTS validation (AID 1347059);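 note: bead proximity luminescence from CD47 binding SIRPalpha after compound preincubation with SIRPalpha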
# Method in brief: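 AlphaScreen signal between CD47-His (12.5 nM) and biotin-SIRPalpha (25 nM) soluble extracellular domains, bead-captured via Ni-NTA and streptavidin. Compounds, in 7-point titrations, met SIRPalpha 30 min before CD47; PBS pH 7.4 with 0.05% IGEPAL.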
# [5] = target: Parathyroid hormone/parathyroid hormone-related peptide receptor (Homo sapiens) (UniProt Q03431); test: qHTS for PTHR1 Agonists: Optimization Screen against the NCGC LOPAC library (AID 1347079);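 note: GloSensor cAMP luminescence in HEK-293 GP2 cells expressing human PTHR1 with IBMX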; note: potency is the fitted concentration of half-maximal effect
# Method in brief: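 HEK-293 GP2 cells, PTHR1 + GloSensor cAMP; 3000 cells/well, o/n. Luciferin + IBMX 0.5mM each (stock), 1 hr 37C. Cpd titration, 1 hr 37C. Lum after 15 min RT. Ctrl M-PTH(1-15) top 10uM.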
# [6] = target: N-terminal Xaa-Pro-Lys N-methyltransferase 1 (Homo sapiens) (UniProt Q9BV86); test: qHTS Assay for Inhibitors of N-terminal methyltransferase 1 (NTMT1): LOPAC validation of the NTMT1 SAHH-coupled ThioGlo3 Assay (AID 1347143);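 note: SAH from peptide methylation measured as thiol fluorescence via SAHH coupling and ThioGlo3; nearly all actives have a fitted effect of over 70% in size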
# Method in brief: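 NTMT1 125nM + cpds (various conc.), 1 min RT; add SAM 100uM/SAHH 10uM/ThioGlo3 15uM (addition mix). SAHH-coupled thiol detection, Ex340/Em450, t0 and 30 min RT; signal normalized to background. LOPAC 1280-cpd pilot.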
# [7] = system: Zika virus NS2B-NS3 protease (unlinked); test: Optimization of GU AMC qHTS for Zika virus inhibitors: Unlinked NS2B-NS3 protease assay (AID 1347151); note: nearly all actives have a fitted effect of over 80% in size
# Method in brief: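 Fluorescence read-out (340 nm ex / 450 nm em) of AMC peptide cleavage, taken immediately and after 15 min at room temperature (~20% conversion). Enzyme was the unlinked NS2B–NS3 complex at 25 nM in Tris pH 8.0 buffer.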
# [8] = target: Lysine-specific demethylase 5B (Homo sapiens) (UniProt Q9UGL1); test: Optimization screen for KDM5B Histone Demethylases FDH coupled qHTS against the LOPAC library (AID 1347166); settings: KDM5B demethylation, FDH-coupled NADH fluorescence (FDH is formaldehyde dehydrogenase); at 57.5 µM (top of the series)
# Method in brief: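 KDM5BDeltaAP (200nM final) in 50mM HEPES pH 7.5, 0.01% Tween-20 was preincubated with compound for 10 min at room temperature. A substrate mix of 12.5uM H3K4Me3, 25uM a-ketoglutarate, ascorbate, Fe2+, NAD+ and formaldehyde dehydrogenase was then added. NADH fluorescence (340/450 nm) was read initially and after 30 min.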
# Sequence of N-terminal Xaa-Pro-Lys N-methyltransferase 1 (Homo sapiens) (Q9BV86 whole entry, looked up): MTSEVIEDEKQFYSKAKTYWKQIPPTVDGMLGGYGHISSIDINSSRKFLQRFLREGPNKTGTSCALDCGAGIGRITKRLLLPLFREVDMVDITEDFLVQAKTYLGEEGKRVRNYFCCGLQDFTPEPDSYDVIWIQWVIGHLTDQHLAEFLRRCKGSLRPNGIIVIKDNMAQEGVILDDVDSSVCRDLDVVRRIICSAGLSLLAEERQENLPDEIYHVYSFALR
# Sequence of Lysine-specific demethylase 5B (Homo sapiens) (Q9UGL1 whole entry, looked up): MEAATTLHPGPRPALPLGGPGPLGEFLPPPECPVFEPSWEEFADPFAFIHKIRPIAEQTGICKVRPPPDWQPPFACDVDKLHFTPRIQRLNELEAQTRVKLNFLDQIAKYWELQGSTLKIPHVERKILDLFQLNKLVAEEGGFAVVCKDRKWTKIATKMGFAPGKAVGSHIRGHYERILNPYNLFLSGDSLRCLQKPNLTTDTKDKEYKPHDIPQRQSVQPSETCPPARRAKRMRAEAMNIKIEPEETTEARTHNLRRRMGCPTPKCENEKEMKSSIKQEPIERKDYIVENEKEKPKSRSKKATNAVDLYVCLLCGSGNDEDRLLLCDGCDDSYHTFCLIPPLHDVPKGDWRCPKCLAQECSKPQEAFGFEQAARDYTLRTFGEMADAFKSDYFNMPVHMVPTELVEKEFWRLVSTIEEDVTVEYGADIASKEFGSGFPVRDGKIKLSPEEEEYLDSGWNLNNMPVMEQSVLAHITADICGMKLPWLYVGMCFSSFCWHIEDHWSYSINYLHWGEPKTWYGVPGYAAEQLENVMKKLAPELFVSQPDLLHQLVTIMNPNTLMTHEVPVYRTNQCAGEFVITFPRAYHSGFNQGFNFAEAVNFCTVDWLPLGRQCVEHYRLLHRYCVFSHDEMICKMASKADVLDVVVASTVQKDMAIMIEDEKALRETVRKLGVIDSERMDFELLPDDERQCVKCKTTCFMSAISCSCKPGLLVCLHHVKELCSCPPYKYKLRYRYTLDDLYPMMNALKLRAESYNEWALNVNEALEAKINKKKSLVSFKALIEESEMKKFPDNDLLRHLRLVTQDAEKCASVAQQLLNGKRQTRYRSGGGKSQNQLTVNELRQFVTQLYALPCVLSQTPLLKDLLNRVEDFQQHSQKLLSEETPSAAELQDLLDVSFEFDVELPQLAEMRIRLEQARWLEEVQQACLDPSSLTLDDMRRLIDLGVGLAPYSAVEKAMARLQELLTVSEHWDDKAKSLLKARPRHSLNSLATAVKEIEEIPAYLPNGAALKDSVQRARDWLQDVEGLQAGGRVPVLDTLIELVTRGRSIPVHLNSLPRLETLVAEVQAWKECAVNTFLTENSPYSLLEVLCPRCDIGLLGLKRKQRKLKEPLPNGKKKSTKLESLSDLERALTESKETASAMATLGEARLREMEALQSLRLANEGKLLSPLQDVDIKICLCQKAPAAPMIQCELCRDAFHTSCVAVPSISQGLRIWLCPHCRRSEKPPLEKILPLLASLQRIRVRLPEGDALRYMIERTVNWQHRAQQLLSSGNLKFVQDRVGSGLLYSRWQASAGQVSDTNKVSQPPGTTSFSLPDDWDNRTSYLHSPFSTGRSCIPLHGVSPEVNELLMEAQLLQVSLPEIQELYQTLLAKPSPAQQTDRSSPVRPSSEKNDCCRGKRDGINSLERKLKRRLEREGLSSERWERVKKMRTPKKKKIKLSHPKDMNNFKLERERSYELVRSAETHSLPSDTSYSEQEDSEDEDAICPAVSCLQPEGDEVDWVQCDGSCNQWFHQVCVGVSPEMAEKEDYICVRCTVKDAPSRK
# T1 sequence (P78324 whole entry, looked up, the tested form may be a part): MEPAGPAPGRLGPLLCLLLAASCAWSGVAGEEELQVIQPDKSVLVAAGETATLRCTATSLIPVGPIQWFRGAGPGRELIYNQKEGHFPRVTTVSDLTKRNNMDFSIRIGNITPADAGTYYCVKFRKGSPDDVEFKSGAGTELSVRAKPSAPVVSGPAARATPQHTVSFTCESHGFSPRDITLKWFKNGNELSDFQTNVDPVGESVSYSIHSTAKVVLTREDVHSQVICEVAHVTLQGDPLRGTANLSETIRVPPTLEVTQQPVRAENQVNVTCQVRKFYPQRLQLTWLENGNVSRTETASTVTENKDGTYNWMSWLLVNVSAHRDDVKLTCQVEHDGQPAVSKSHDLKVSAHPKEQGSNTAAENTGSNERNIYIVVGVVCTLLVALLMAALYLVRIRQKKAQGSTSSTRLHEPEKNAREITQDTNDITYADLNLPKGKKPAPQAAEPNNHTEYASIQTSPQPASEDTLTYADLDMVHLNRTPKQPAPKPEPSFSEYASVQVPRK
# T1 sequence (Q08722 whole entry, looked up, the tested form may be a part): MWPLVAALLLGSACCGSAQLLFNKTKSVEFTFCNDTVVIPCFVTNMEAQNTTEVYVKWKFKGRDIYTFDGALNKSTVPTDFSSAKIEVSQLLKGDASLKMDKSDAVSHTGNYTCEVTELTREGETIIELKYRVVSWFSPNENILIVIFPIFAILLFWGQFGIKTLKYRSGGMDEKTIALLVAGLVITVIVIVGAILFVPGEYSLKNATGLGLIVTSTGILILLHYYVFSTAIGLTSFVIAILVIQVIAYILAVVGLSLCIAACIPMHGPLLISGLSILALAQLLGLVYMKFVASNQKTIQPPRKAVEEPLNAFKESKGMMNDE
# Sequence of Parathyroid hormone/parathyroid hormone-related peptide receptor (Homo sapiens) (Q03431 whole entry, looked up): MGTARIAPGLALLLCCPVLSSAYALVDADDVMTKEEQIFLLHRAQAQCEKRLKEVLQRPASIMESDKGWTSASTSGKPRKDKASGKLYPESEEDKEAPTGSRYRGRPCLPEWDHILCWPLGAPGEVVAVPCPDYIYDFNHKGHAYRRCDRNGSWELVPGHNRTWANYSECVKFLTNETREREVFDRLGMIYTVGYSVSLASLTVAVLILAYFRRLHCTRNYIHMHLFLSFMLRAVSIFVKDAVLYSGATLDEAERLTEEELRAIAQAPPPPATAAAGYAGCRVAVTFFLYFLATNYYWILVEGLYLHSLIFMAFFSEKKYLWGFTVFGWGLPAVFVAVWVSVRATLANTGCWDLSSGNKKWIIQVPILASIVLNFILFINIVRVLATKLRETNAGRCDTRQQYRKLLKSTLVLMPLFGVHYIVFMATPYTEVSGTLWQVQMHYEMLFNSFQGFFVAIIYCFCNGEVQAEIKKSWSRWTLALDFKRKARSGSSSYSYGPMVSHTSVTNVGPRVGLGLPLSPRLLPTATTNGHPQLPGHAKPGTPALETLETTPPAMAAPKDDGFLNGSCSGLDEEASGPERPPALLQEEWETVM
SMILES,Potency [1],Potency [2],outcome [3],Potency [4],Potency [5],Potency [6],Potency [7],"activity, negative = inhibition [8] [%]"
NC(=O)CC[C@H](N)C(=O)O,inactive,inactive,inactive,inactive,inactive,inactive,inactive,-1.79
NCCCCN,inactive,inactive,inactive,inactive,inactive,inactive,inactive,-1.54
OC[C@H]1O[C@H](n2cnc3c(N[C@H]4CCC[C@@H]4O)ncnc32)[C@H](O)[C@@H]1O,inactive,inactive,inactive,inactive,inactive,inactive,inactive,-3.36
COc1ccc(CCn2nnnc2C2(c3ccc(C)cc3)CC2)cc1,inactive,inactive,inactive,inactive,inactive,inactive,inactive,-4.62
O=C(c1ccc2c(c1)OCCO2)N1CCCCC1,inactive,inactive,inactive,inactive,inactive,inactive,inactive,-3.79
Cn1ccnc1,inactive,inactive,inactive,inactive,inactive,inactive,inactive,-0.951
OC[C@H]1NC[C@@H](O)[C@@H]1O,inactive,inactive,inactive,inactive,inactive,inactive,inactive,1.64
CC1C(=O)N(C)C(=O)c2nc[nH]c21 (stereo unspecified),inactive,inactive,inactive,inactive,inactive,inactive,inactive,-5.54
O=C1OC(=O)C2C3CCC(O3)C12 (stereo unspecified),inactive,inactive,inactive,inactive,inactive,inactive,inactive,3.88
O=C(O)C1CN(CCCP(=O)(O)O)CCN1 (stereo unspecified),inactive,inactive,inactive,inactive,inactive,inactive,inactive,0.457
CN(C)CCC(c1ccc(Br)cc1)c1ccccn1 (stereo unspecified),inactive,inactive,inactive,inactive,inactive,inactive,inactive,-1.47
Cc1nc2n(c(=O)c1CCN1CCC(c3noc4cc(F)ccc34)CC1)CCCC2O (stereo unspecified),inactive,inactive,inactive,inactive,inactive,inactive,inactive,-13.2
O[Si](CCCN1CCCCC1)(c1ccc(F)cc1)C1CCCCC1 (stereo unspecified),inactive,inactive,inactive,inactive,inactive,inactive,inactive,-4.4
Fc1ccc(CN(C2=NCCN2)c2c(Cl)cccc2Cl)cc1,inactive,inactive,inactive,inactive,inactive,inactive,inactive,2.64
c1ccc2c(c1)CCC[C@H]2Nc1nc2ccccc2[nH]1,inactive,inactive,inactive,inactive,inactive,inactive,inactive,-7.62
CC(N)=NCCCC[C@@H](N)C(=O)O,inactive,inactive,inactive,inactive,inactive,inactive,inactive,-21.9
CSC(N)=NCCC[C@H](N)C(=O)O,inactive,inactive,inactive,inactive,inactive,inactive,inactive,-3.11
O=C(O)CCC(=O)N1CCCC1C(=O)O (stereo unspecified),inactive,inactive,inactive,inactive,inactive,inactive,inactive,-3.62
O=C(O)/C=C/c1cnc[nH]1,inactive,inactive,inactive,inactive,inactive,inactive,inactive,-28.2
O=C(O)CCC/C=C\C[C@@H]1[C@@H](/C=C/[C@H](O)C2Cc3ccccc3C2)[C@@H](F)C[C@@H]1O,inactive,inactive,inactive,inactive,inactive,inactive,inactive,-5.83
C=CCNc1ncnc2ccc(Br)cc12,inactive,inactive,inactive,inactive,inactive,inactive,inactive,-0.201
CC(=O)[C@H]1CCC2C3CC=C4C[C@@H](OS(=O)(=O)O)CC[C@]4(C)C3CC[C@@]21C (stereo partly specified),inactive,inactive,inactive,inactive,inactive,inactive,inactive,0.452
C[N+](C)(C)CC=O,inactive,inactive,inactive,inactive,inactive,inactive,inactive,-0.629
C[C@@H](NCCc1ccc(O)cc1)[C@@H](O)c1ccc(O)cc1,inactive,inactive,inactive,inactive,2380 nM (active),inactive,inactive,-4.75
NC1CONC1=O (stereo unspecified),inactive,inactive,inactive,inactive,inactive,inactive,inactive,-3.54
COC1(C2=NCCN2)COc2ccccc2O1 (stereo unspecified),inactive,inactive,inactive,inactive,inactive,inactive,inactive,-3.68
Nc1nc2c(nc(Br)n2C2OC3COP(=O)(O)O[C@@H]3C2O)c(=O)[nH]1 (stereo partly specified),inactive,inactive,inactive,inactive,inactive,inactive,inactive,-2.81
